# Assay results reported in PubChem BioAssay (NCATS).
# Results filed as inconclusive are left out. Values without a mark were called inactive. The source made the active and inactive calls. The call rests on the fitted dose curve; in most records, active means well fitted cell-killing curve with a large enough effect; inconclusive means small, poorly fitted or top-dose-only effect, or effect the other way; inactive means flat fitted curve, though single readings scatter.
# Test system: Tov112D
# Test: Primary qHTS to identify gynecologic anti-cancer compounds using libraries of approved drugs and bioactive compounds (AID 1345084); further: nearly all actives have a fitted effect of over 55% in size
# Conditions: Gynecologic cancer cell panel viability, ATPlite luminescence, 48 h; series mostly up to 57.5 µM; activity change, negative = cytotoxicity: at the top concentration
# Summary of the method: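 Cells, 1,000 per well, were allowed to settle for 16 h at 37 C before compound addition. Five concentrations were tested for 48 h, and viability was read by ATPlite luminescence after 15 min at room temperature.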
# On the % scale 0 is the no-effect control and ±100 the full control effect; potency means the concentration at half of the fitted maximal effect.
SMILES,"activity change, negative = cytotoxicity",Potency
CC1=CC(=O)C(=C(C)C)CC2C1CCC2(C)O (centres undefined),1.97%,
COc1ccc(-c2c(-c3cc(C(=O)O)ccn3)ncn2C)cc1,8.06%,
O=C(O)c1cc(-c2c(-c3ccccc3)nn3ccccc23)n[nH]c1=O,10.7%,
CC(C)(C)NCCCNC(=O)c1cccc(Br)c1,0.893%,
c1ccc(-c2csc(N3CCOCC3)n2)cc1,-3.66%,
O=C1CCC(=O)N(O)CCCCCNC(=O)CCC(=O)N(O)CCOCCNC(=O)CCC(=O)N(O)CCCCCN1,-15% [at 25.3 µM],
C=C1CC[C@H]2[C@@](C)(CCC(O)[C@@]2(C)CO)[C@@H]1CCC1=CCOC1=O (some centres undefined),-0.0535% [at 38.5 µM],
CC1(C)CCC[C@]2(C)[C@H]3CC(=O)O[C@]3(C)CC[C@@H]12,-2.19%,
CC1(C)CC[C@]2(C(=O)O[C@@H]3O[C@H](CO)[C@@H](O)[C@H](O)[C@H]3O)CC[C@]3(C)C(=CCC4[C@@]5(C)C[C@@H](O)[C@H](O)C(C)(C)C5[C@H](O)C[C@]43C)[C@@H]2[C@@H]1O (some centres undefined),-7.51% [at 25.3 µM],
COc1ccc(-n2[nH]c(=O)c3[nH]c4cc(Cl)ccc4c(=O)c3c2=O)c(C)c1,8.11%,
C=C(C)C1CCC(C)C12CC(O)C1(C)OC1C2OC(=O)C(N)CCC(=O)O (centres undefined),-4.08% [at 38.5 µM],
CC1CCC2(C(=O)O)CCC3(C)C(=CCC4C5(C)CCC(O)C(C)(CO)C5CCC43C)C2C1(C)O (centres undefined),-2.99% [at 25.3 µM],
COc1cc([C@H]2c3cc(O)c(OC)cc3C[C@@H](CO[C@@H]3O[C@H](CO)[C@@H](O)[C@H](O)[C@H]3O)[C@@H]2CO)ccc1O,-0.742% [at 25.3 µM],
O=C(O)/C=C/c1ccc(-c2ccc(O)c(C34CC5CC(CC(C5)C3)C4)c2)cc1,,1410 nM (active)
COc1cc(O)cc(C)c1C(=O)OC1C(CO)OC(OC2C(O)C(O)C(O)C(O)C2O)C(O)C1O (centres undefined),-1.25% [at 25.3 µM],
c1ccc(-c2ncc(CN3CCN(c4ncccn4)CC3)[nH]2)cc1,0.406%,
COC(=O)C1=CO[C@@H](O[C@@H]2O[C@H](CO)[C@@H](O)[C@H](O)[C@H]2O)[C@@H]2C(CO)=CC[C@]12O,10.5% [at 25.3 µM],
CC(C)CCC1(O)C(=O)C(C)(C)C(O[C@@H]2O[C@H](CO)[C@@H](O)[C@H](O)[C@H]2O)C(C)(C)C1O (some centres undefined),-0.69% [at 25.3 µM],
CCOCCn1nc(CC)c2nc(N3CCC(C(=O)O)CC3)nc(Nc3cc(C)ccn3)c21,-0.0131%,
